Compound activity as filed in PubChem BioAssay.
Hits are enriched below; roughly 5.3% of the tested compounds scored in any of these assays.
HP1b binding inh: HTS for Inhibitors of HP1-beta Chromodomain Interactions with Methylated Histone Tails; AID 540317, 2011; AlphaScreen HP1-beta / biotin-H3K9me3 peptide binding; actives 0.56% (n = 390,000); Chromobox protein homolog 1 (Homo sapiens), P83916; Potency, µM (doses to about 114 µM), actives largely listed as inhibitors; further: nearly all actives have a fitted effect of over 70% in size
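Compound inhibition of the preformed complex between 50 nM HP1-beta and 50 nM biotinylated H3K9me3 peptide was read by AlphaScreen. Buffer was PBS pH 7.4 with 0.01% Tween-20. Incubations ran 30 min at room temperature, with 10 ug/mL donor/acceptor beads.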
BAZ2B block: qHTS Assay for Inhibitors of BAZ2B. AlphaScreen BAZ2B-H3K14Ac peptide displacement. Potency, µM (top dose mostly 114 µM), actives largely listed as inhibitors. actives 4.4% (n = 360,000). AID 504333, 2011; further: nearly all actives have a fitted effect of over 60% in size
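Multi-concentration screen (max 110 uM) measuring displacement of acetylated histone H3 peptide from BAZ2B by AlphaScreen, using 50 nM protein, 50 nM peptide and 10 ug/mL streptavidin donor plus Ni-chelate acceptor beads.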
TDP1 block: qHTS Assay for Inhibitors of Tyrosyl-DNA Phosphodiesterase (TDP1); Tyrosyl-DNA phosphodiesterase 1 (Homo sapiens), Q9NUW8; Potency, µM (top dose mostly 130 µM), usual class: inhibitors; recombinant TDP1, AlphaScreen DNA substrate cleavage; actives 0.28% (n = 350,000); further: nearly all actives have a fitted effect of over 40% in size
Target sequence (Q9NUW8 whole entry, looked up): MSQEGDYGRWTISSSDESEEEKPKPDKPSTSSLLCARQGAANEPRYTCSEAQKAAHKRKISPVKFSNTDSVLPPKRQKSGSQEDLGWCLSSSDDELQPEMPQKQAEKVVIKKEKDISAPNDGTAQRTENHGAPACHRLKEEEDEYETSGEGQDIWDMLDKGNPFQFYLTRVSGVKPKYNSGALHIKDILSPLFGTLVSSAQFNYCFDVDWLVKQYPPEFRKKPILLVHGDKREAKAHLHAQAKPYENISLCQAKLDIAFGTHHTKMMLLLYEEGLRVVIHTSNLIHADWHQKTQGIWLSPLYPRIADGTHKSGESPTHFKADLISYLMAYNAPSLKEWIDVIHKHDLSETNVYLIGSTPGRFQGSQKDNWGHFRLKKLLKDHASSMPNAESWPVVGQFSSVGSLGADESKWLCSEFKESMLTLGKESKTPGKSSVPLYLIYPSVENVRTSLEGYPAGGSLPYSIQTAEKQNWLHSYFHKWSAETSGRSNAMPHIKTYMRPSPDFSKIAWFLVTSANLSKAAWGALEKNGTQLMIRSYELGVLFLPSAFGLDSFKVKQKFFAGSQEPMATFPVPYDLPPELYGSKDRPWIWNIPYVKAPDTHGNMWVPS
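Signal: AlphaScreen proximity between streptavidin donor and anti-FITC acceptor beads on intact substrate. Reaction: Tdp1 1 nM, substrate 15 nM final, 5 min RT after 15 min compound preincubation.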
CtBP-E1A inh: qHTS Assay for Inhibitors of the CtBP/E1A Interaction; actives 0.49% (n = 340,000); AlphaScreen GST-E1A/His-CtBP binding, 1536-well; hits give low values; activity change, % (test concentration not listed); CtBP / adenovirus E1A interaction (AlphaScreen); AID 651724, 2012; in the data active means activity change below about -65%; inconclusive means mostly about -30% to -63%
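In 5 uL wells, 23 nL compound meets equimolar GST-E1A and His-CtBP (5X stock 125 nM each) for 2 h, 37 °C. Beads (5X, 50 ug/mL) then 1 h, 37 °C, dark.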
Six1-Eya2 inh: qHTS Assay for Inhibitors of the Six1/Eya2 Interaction; AlphaScreen GST-Six1/His-Eya2 binding, biochemical; hits give low values; activity change, % (concentration not given with the values); actives 0.56% (n = 360,000); AID 651725, 2012; in the data active means activity change below about -65%; inconclusive means mostly about -30% to -63%
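Compounds are tested against tagged Six1 and Eya2 proteins bridged by glutathione donor and nickel acceptor beads; after a one-hour incubation at 37 °C without light, AlphaScreen emission is recorded.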
JMJD2A Tudor inh: qHTS Assay for Inhibitors of JMJD2A-Tudor Domain. Lysine-specific demethylase 4A (Homo sapiens), O75164. AlphaScreen JMJD2A-Tudor / H3K4me3 peptide binding. Potency, µM (highest dose often 114 µM), usual class: inhibitors. actives 4.4% (n = 390,000). AID 504339, 2011; further: nearly all actives have a fitted effect of over 50% in size
Of the large screens only hits and unclear results are named; the others gave an inactive call. Unless noted, the call rests on the fitted dose curve; in most records, active means well fitted inhibition curve with a large enough effect; inconclusive means small, poorly fitted or top-dose-only effect; inactive means no such curve, though single readings can be large or run the other way.

Cc1ccc(C(=O)NCCc2n[nH]c(=S)n2C)cc1	JMJD2A Tudor inh inconclusive
Clc1ccc(OCc2nn3c(-c4ccco4)nnc3s2)c(Cl)c1	BAZ2B block 56.2µM, JMJD2A Tudor inh inconclusive
CCn1c(CCNC(=O)c2ccc(Cl)cc2)n[nH]c1=S	JMJD2A Tudor inh 10µM
CC(=O)NCCNc1nc(-c2ccccc2CN(C)C)nc2ccccc12	none (no result: HP1b binding inh, BAZ2B block, CtBP-E1A inh, Six1-Eya2 inh, JMJD2A Tudor inh)
Cc1ccc(C(=O)N2CCN(c3ccc(F)cc3)CC2)cc1S(=O)(=O)N1CCCCC1	none
Cc1cccc(NC(c2cccc(Cl)c2)c2ccc3cccnc3c2O)n1 (stereo not drawn)	BAZ2B block 10µM, JMJD2A Tudor inh 16µM (no result: TDP1 block, CtBP-E1A inh, Six1-Eya2 inh)
O=C(CCN1C(=O)/C(=C\C=C\c2ccccc2)SC1=S)Nc1ccccc1C(=O)O	HP1b binding inh inconclusive, JMJD2A Tudor inh 44.7µM
Cn1nc(-c2ccc(Cl)cc2)c2cc(C(=O)N3CCOCC3)sc21	none
Cc1ccccc1CNC(=O)C1CCN(S(=O)(=O)Cc2ccccc2)CC1	none (no result: CtBP-E1A inh, Six1-Eya2 inh)
CCCCC(=O)NC(c1ccc(Cl)cc1)c1ccc2cccnc2c1O (stereo not drawn)	CtBP-E1A inh inconclusive, Six1-Eya2 inh inconclusive, JMJD2A Tudor inh 56µM (no result: BAZ2B block, TDP1 block)
Cc1cccc(Cc2c(C)[nH]c(=O)c(C#N)c2C)c1	BAZ2B block 89.1µM
Cc1ccccc1NS(=O)(=O)c1ccc(Br)s1	none (no result: CtBP-E1A inh, Six1-Eya2 inh)
OCc1cnc(SCc2ccccc2F)n1Cc1ccc(F)cc1	BAZ2B block inconclusive (no result: CtBP-E1A inh, Six1-Eya2 inh)
O=C(OCC(=O)N1CCN(C(=O)c2ccco2)CC1)c1ccccc1NCCO	BAZ2B block inconclusive, TDP1 block 45µM, JMJD2A Tudor inh 32µM
CNc1ccccc(C(=O)/C=C/c2ccccc2OC)c1=O	BAZ2B block 50.1µM, JMJD2A Tudor inh inconclusive
NC(=O)CSc1oc(-c2cccs2)nc1S(=O)(=O)c1ccc(Br)cc1	none (no result: CtBP-E1A inh, Six1-Eya2 inh)
Cc1ncn(-c2ccccc2)c1-c1ccccc1	BAZ2B block 50µM, JMJD2A Tudor inh inconclusive
Fc1ccc(CNc2ncccn2)cc1	none
CCc1cc2c(=O)n3c(nc2s1)-c1[nH]c2ccc(OC)cc2c1CC3	JMJD2A Tudor inh 22.4µM
Cc1cc(Cl)c2oc(C(=O)N(C)C3CCOC3)c(C)c2c1 (stereo not drawn)	JMJD2A Tudor inh 14.1µM
CCC(CO)Oc1cc(NCc2ccc(C)cc2)c2ncn(C(C)C)c2c1 (stereo not drawn)	JMJD2A Tudor inh 56µM (no result: BAZ2B block)
O=C(CNC(=O)/C=C/c1ccco1)N=Nc1c(O)[nH]c2ccccc12	BAZ2B block 56µM, TDP1 block 40µM (no result: CtBP-E1A inh)
CCc1nc2ccc(C(=O)NCc3cc(OC)ccc3OC)cc2nc1CC	none (no result: CtBP-E1A inh, Six1-Eya2 inh)
Cc1nn(-c2ccccc2)c2nc(C3CC3)cc(C(=O)Nc3ccc(F)cc3)c12	none (no result: CtBP-E1A inh, Six1-Eya2 inh)
Cc1cnc(NC(=O)NCC2CCCC(CNC(=O)Nc3ncc(C)s3)C2)s1 (stereo not drawn)	BAZ2B block 31.6µM, JMJD2A Tudor inh inconclusive
COc1ccc(Nc2nc(N)nc(CN3CCOCC3)n2)cc1	BAZ2B block 79.4µM, JMJD2A Tudor inh 50.1µM
Cc1ccccc1/C=C1\SC(=S)N(/N=C/c2cc([N+](=O)[O-])ccc2O)C1=O	BAZ2B block 22.4µM, CtBP-E1A inh -91.6, Six1-Eya2 inh inconclusive, JMJD2A Tudor inh inconclusive
O=C(O)c1ccc(-c2ccccn2)s1	none
COc1cccc(/C=C/C(=O)OCC(=O)Nc2cccc(S(=O)(=O)NC3=NCCCCC3)c2)c1	CtBP-E1A inh -76.3 (no result: BAZ2B block)
O=C(c1ccc(S(=O)(=O)N2CCCCCC2)cc1)N1CCN(c2ccccc2)CC1	JMJD2A Tudor inh 79.4µM
O=C(CCN1C(=O)/C(=C/c2ccc(Cl)cc2)SC1=S)Nc1cccc(C(=O)O)c1	BAZ2B block 31.6µM, JMJD2A Tudor inh 50.1µM (no result: TDP1 block)
Cc1ccc(/C=C/c2onc(C)c2S(=O)(=O)N2CCC(C(=O)NCc3ccc(C)o3)CC2)cc1	none (no result: CtBP-E1A inh, Six1-Eya2 inh)
Cc1nnc2c(Nc3cccc(O)c3)nc3ccccc3n12	BAZ2B block inconclusive (no result: TDP1 block, CtBP-E1A inh, Six1-Eya2 inh)
Cc1cc2c(s1)c1cnn(Cc3ccc(F)c(F)c3F)c(=O)c1n2C	none (no result: HP1b binding inh, BAZ2B block, CtBP-E1A inh, Six1-Eya2 inh)
CCCC(=O)NC(c1ccc(Cl)cc1)c1ccc2cccnc2c1O (stereo not drawn)	CtBP-E1A inh -77, Six1-Eya2 inh -70 (no result: TDP1 block)
O=C(CN1C(=O)CCSc2ccc(S(=O)(=O)N3CCOCC3)cc21)Nc1ccccc1Cl	BAZ2B block inconclusive
COc1cc(OC)c2c(-c3ccccc3)cc(=O)oc2c1C(CCN1CCCC(C)C1)c1ccc2c(c1)OCO2 (stereo not drawn)	BAZ2B block inconclusive, JMJD2A Tudor inh 40µM
COc1ccc(CNC(=O)Cn2ncc3c(=O)oc4ccccc4c32)c(OC)c1	none (no result: BAZ2B block, CtBP-E1A inh, Six1-Eya2 inh)
Cc1ccc(C(=O)NC(c2ccco2)c2cc(Cl)c3cccnc3c2O)cc1 (stereo not drawn)	none (no result: HP1b binding inh, BAZ2B block, TDP1 block, CtBP-E1A inh, Six1-Eya2 inh)
COCCn1c(-c2ccc(OC)cc2)cnc1SCC(=O)Nc1cccc2ccccc12	BAZ2B block 18µM, CtBP-E1A inh inconclusive, Six1-Eya2 inh inconclusive, JMJD2A Tudor inh 25µM
CCCC(=O)Nc1ccc(-c2nc3ncccc3o2)cc1C	none (no result: CtBP-E1A inh, Six1-Eya2 inh)
CCOC(=O)c1ccc(/[N+]([O-])=C/c2ccccc2)cc1	HP1b binding inh inconclusive, BAZ2B block inconclusive, JMJD2A Tudor inh 31.6µM
Cc1ccc(N2C(=O)c3ccc(C(=O)O)cc3C2=O)cc1C	none
Cc1ccccc1Nc1nc(N)c(C(=O)c2ccccc2Cl)s1	BAZ2B block 31.6µM, JMJD2A Tudor inh 56.2µM (no result: CtBP-E1A inh, Six1-Eya2 inh)
Cc1cccc(NC(=O)Cn2c(=O)n(Cc3nc(-c4ccccc4)no3)c(=O)c3ccccc32)c1	BAZ2B block inconclusive (no result: CtBP-E1A inh, Six1-Eya2 inh)
Cc1cccc(-c2nc(CSCC(=O)N3CCN(c4ccccc4)CC3)c(C)o2)c1	BAZ2B block inconclusive, JMJD2A Tudor inh inconclusive (no result: CtBP-E1A inh, Six1-Eya2 inh)
COc1ccc(-c2nc(-c3ccccc3)c(-c3cccs3)[nH]2)cc1OC	Six1-Eya2 inh inconclusive, JMJD2A Tudor inh 39.8µM
O=C(O)CCc1ccc(-c2ccccc2)n1-c1cccc(Br)c1	BAZ2B block inconclusive, JMJD2A Tudor inh inconclusive (no result: TDP1 block, CtBP-E1A inh, Six1-Eya2 inh)
CCCOc1ccc(Cc2nn3c(=O)/c(=C/c4ccco4)sc3nc2=O)cc1	JMJD2A Tudor inh 56.2µM (no result: TDP1 block)
